Shown are actives, neighbours in structure and some others; about 1.6% of the full set was active somewhere.
KCNQ2 enhance – potentiators of rat KCNQ2 potassium channel | AID 2239 | B-score at 10 µM | CHO-K1 KCNQ2, FluxOR thallium flux fluorescence; hits give high values | actives 0.54% (n = 310,000);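 active means fluorescence ratio B-score at least 3 SD of library B-scores, with initial fluorescence B-score within 3 of them, cut at about 5.3 in these data; same plate scores as AID 2156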;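 further: B-score of peak minus minimum over baseline fluorescence ratio after K+ and Tl+ stimulus; positive B-score means potentiation of KCNQ2 with more thallium influx and brighter signal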
Target sequence (O88943 whole entry, looked up): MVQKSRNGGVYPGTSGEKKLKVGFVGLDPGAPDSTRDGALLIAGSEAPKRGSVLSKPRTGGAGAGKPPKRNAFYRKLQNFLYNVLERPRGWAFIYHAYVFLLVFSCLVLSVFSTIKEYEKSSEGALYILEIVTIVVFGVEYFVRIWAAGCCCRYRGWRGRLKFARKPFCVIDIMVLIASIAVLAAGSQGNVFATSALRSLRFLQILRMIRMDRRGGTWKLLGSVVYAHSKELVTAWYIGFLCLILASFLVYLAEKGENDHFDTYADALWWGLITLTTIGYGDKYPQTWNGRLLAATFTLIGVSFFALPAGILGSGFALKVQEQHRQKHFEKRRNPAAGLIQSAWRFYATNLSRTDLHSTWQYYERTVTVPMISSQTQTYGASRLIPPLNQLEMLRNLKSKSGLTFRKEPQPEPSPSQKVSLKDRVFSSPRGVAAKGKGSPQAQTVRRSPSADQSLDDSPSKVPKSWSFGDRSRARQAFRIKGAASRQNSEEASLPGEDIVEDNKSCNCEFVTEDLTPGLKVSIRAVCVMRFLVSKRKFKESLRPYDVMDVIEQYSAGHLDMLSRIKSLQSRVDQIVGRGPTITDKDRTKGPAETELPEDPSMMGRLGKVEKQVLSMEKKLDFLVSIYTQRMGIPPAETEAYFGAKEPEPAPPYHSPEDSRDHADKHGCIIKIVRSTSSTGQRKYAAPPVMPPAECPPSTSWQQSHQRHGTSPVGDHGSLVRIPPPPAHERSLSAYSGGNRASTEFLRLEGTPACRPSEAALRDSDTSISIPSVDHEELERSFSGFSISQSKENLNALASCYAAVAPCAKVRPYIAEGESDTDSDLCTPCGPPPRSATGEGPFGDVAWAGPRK
KCNQ2 inh – inhibitors of rat KCNQ2 potassium channel; CHO-K1 KCNQ2, FluxOR thallium flux, 20 min; hits give low values; B-score at 10 µM; actives 1.1% (n = 310,000); AID 2156;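 active means fluorescence ratio B-score at most minus 3 library SDs, with starting brightness B-score within 2 library SDs, cut at about -5.5 in these data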
Starred values were filed as active, the others as inactive; i = inactive; · = no result shown.

SMILES | KCNQ2 enhance | KCNQ2 inh
Cc1ccc(C(=O)CCS(=O)(=O)c2ccc(F)cc2)cc1 | -6.3 | -6.3*
COCCn1c(SCC(=O)N2CCCc3ccccc32)nc2ccccc2c1=O | -6.7 | -6.7*
Cc1ccc(-c2cccc(C(=O)NCc3ccccc3)n2)c2ccccc12 | · | i
CC(C)(C)C(=O)Nc1c2c(nn1-c1ccccc1)CSC2 | -8.2 | -8.2*
CCN(CC)S(=O)(=O)c1ccc(N2CCOCC2)c(NC(=O)CC(C)(C)C)c1 | · | i
CCN1CCN(S(=O)(=O)c2ccc(OC)c(NC(=O)c3ccccc3)c2)CC1 | 0.03 | i
Cc1cc2nc(N)sc2cc1[N+](=O)[O-] | 0.38 | i
COc1ccc(C2=NS(=O)(=O)N(C)C(C(=O)NCc3ccccn3)=C2)cc1OC | · | i
COc1ccc(C(=O)Nc2ccc(C3CC3(Cl)Cl)cc2)cc1 (stereo not drawn) | 1.5 | i
COc1ccc(NC(=O)Cc2c(Sc3ccccc3)c3ccccc3n2C)cc1 | -6.3 | -6.3*
COc1ccc(NC(=O)NCc2cccnc2)c(OC)c1 | · | i
COc1ccccc1NC(=O)Cc1csc(NC(=O)c2ccccc2)n1 | 0.37 | i
NC(=NC(=O)c1ccc(Cl)cc1)N1N=CCC1c1ccccc1 (stereo not drawn) | · | i
COC(=O)c1sc(NC(=O)CCCn2nc([N+](=O)[O-])cc2C)c(C(=O)OC)c1C | · | i
CCN(CC)CCNC(=O)c1cc2c(-c3ccc(Cl)cc3)nn(C)c2s1 | · | i
O=c1[nH]c(-c2ccccc2)c(-c2ccccc2)o1 | 0.05 | i
Cc1cc(Cl)n2c(nc3cc(F)c(F)cc32)c1C#N | -13 | -13*
COc1ccc(C2(O)CN(c3ccccc3)C3=[N+]2CCS3)cc1OC (stereo not drawn) | · | i
COC(=O)c1ccc(C(=O)OC)c(NC(=O)CCc2ccc(C)o2)c1 | 0.33 | i
ClC1(CNc2ccccc2)CCN(Cc2ccccc2)CC1 | 0.79 | i
CC(=O)Nc1ccccc1C(=O)N1CCN(Cc2ccc3c(c2)OCO3)CC1 | · | i
COc1ccccc1CNC(=O)C1CCCN(S(=O)(=O)c2ccc3c(c2)C(C)(C)C(=O)N3C)C1 (stereo not drawn) | · | i
COc1cccc(NC(=O)Nc2ccncc2)c1 | 0.23 | i
CCOc1ccccc1NC(=O)CSc1ccc([N+](=O)[O-])cc1 | · | i
COc1ccc(S(=O)(=O)N2CCOCC2)cc1NC(=O)CSc1nnc2ccccn12 | 0.73 | i
SMILES | KCNQ2 enhance | KCNQ2 inh
Cc1cc(OCC(=O)N2CCc3ccccc3C2)c(C)cc1Br | -6.1 | -6.1*
OC(CNCCc1ccccc1)COc1ccc(OCC(O)CNCCc2ccccc2)cc1 (stereo not drawn) | · | i
O=C(COC(=O)C1CCN(c2ccc(C(F)(F)F)cn2)CC1)c1ccc(F)cc1 | · | i
COc1ccccc1C(=O)NC(=O)COC(=O)c1cnc(C)cn1 | · | i
COc1ccc(N2C3=C(CC4=C2CC(C)(C)CC4=O)C(=O)CC(C)(C)C3)cc1 | -10 | -10*
CC(=O)c1c(C)[nH]c(C(=O)Nc2nc(-c3ccc(-c4ccccc4)cc3)cs2)c1C | -7.6 | -7.6*
CC(Nc1ncnc2ccccc12)c1ccccc1 (stereo not drawn) | 2.4 | i
O=C(O)c1ccc(S(=O)(=O)c2ccc3c(c2)C(=O)N(c2ccc(O)cc2)C3=O)cc1 | 1.8 | i
CC(C)Cc1cc(C(C)(C)C)ccc1OC(=S)N(C)C | -7.8 | -7.8*
CCOCC(=O)Nc1c(C(=O)N2CCN(c3ncccn3)CC2)oc2ccccc12 | 0.31 | i
CCOc1ccc(N=C2NC(=O)S/C2=C\c2ccc(N(C)C)cc2)cc1 | 0.46 | i
CCn1c(-c2cc(-c3ccccc3OC)nc3ccccc23)n[nH]c1=S | -7.2 | -7.2*
C=CCN(Cc1nc(-c2ccccc2)no1)C(=O)c1ccc2c(c1)OCO2 | · | i
Cc1ccc[n+](CC(=O)Nc2cc(C(F)(F)F)ccc2Cl)c1 | 1.7 | i
CC1CCCC(NC(=O)C2CCN(C(=O)Nc3ccccc3)CC2)C1C (stereo not drawn) | 0.94 | i
O=C(NCCN1CCCC1)c1ccc2c(=O)n(CCc3ccccc3)c(=O)[nH]c2c1 | -6 | -6*
COc1ccccc1NC(=O)N(Cc1ccco1)Cc1cc2cc(C)cc(C)c2[nH]c1=O | -6 | -6*
Cc1cccc(C(=O)NNC(=O)c2ccc(Cl)cc2)c1O | 0.27 | i
COc1ccc(CN(C)CC2CCCN(CCc3ccc(Cl)cc3)C2)cc1OC (stereo not drawn) | · | i
Cc1c(C(=O)Nc2ccccc2C(=O)N2CCOCC2)cccc1[N+](=O)[O-] | 0.04 | i

Screening results deposited in PubChem BioAssay by Johns Hopkins Ion Channel Center.
